Reference: PubChem BioAssay AID1159580 (chemical genetic matrix, 2015)
The whole screen tested about 5,500 compounds, of which about 2,000 (36%) were called active. Inconclusive results (about 18%) are left out. Cut-off read from the data, not from the text of the source: active = normalized growth mostly below about 0.91 (no sharp cut-off); inconclusive = no clear call, values can overlap the other calls; inactive = mostly above about 0.92. Some of the results follow.

Test: chemical genetic growth profiling, strain panel (AID 1159580);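 note: tested at 20 µM; growth read once vehicle control cultures reached saturation at 30 °C; 1 = growth at the plate median or of vehicle wells; lower values mean less growth of the strain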
Settings: growth OD

Measured: normalized growth

O=C1C=CC(=C(c2ccc(O)cc2)c2ccc(O)cc2)C=C1
inactive: S. cerevisiae deletion strains, locus YJR075W, strain HOC1, hits give low values 1.02 | S. cerevisiae deletion strains, locus YKL009W, strain mrt4, hits give low values 0.995 | S. cerevisiae deletion strains, locus YKL068W, hits give low values 0.997 | S. cerevisiae deletion strains, locus YKL085W, strain MDH1 (second series), hits give low values 0.994 | S. cerevisiae deletion strains, locus YKL085W, strain MDH1, hits give low values 0.994 | S. cerevisiae deletion strains, locus YKL160W, strain elf1, hits give low values 1.01 | S. cerevisiae deletion strains, locus YKL190W, strain CNB1, hits give low values 0.994 | S. cerevisiae deletion strains, locus YKR001C, strain vps1, hits give low values 0.986 | S. cerevisiae deletion strains, locus YKR026C, strain gcn3, hits give low values 0.975 | S. cerevisiae deletion strains, locus YKR091W, strain srl3, hits give low values 0.989 | S. cerevisiae deletion strains, locus YLL001W, strain dnm1, hits give low values 0.976 | S. cerevisiae deletion strains, locus YLL026W, hits give low values 0.996 | S. cerevisiae deletion strains, locus YLL041C, strain sdh2, hits give low values 0.991 | S. cerevisiae deletion strains, locus YLR027C, strain aat2, hits give low values 0.998 | S. cerevisiae deletion strains, locus YLR039C, strain RIC1, hits give low values 1.04 | S. cerevisiae deletion strains, locus YLR058C, strain SHM2, hits give low values 0.991 | S. cerevisiae deletion strains, locus YLR102C, strain apc9, hits give low values 0.994 | S. cerevisiae deletion strains, locus YLR113W, strain HOG1, hits give low values 1.03 | S. cerevisiae deletion strains, locus YLR221C, strain rsa3, hits give low values 0.983 | S. cerevisiae deletion strains, locus YLR258W, strain gsy2, hits give low values 1.01 | S. cerevisiae deletion strains, locus YLR262C, strain YPT6 (second series), hits give low values 0.972 | S. cerevisiae deletion strains, locus YLR262C, strain YPT6, hits give low values 1.02 | S. cerevisiae deletion strains, locus YLR268W, strain sec22, hits give low values 1.02 | S. cerevisiae deletion strains, locus YLR320W, strain mms22, hits give low values 0.972 | S. cerevisiae deletion strains, locus YLR330W, strain CHS5, hits give low values 0.995 | S. cerevisiae deletion strains, locus YLR342W, strain FKS1 (second series), hits give low values 0.972 | S. cerevisiae deletion strains, locus YLR342W, strain FKS1, hits give low values 0.991 | S. cerevisiae deletion strains, locus YLR357W, strain rsc2, hits give low values 0.999 | S. cerevisiae deletion strains, locus YLR370C, strain arc18, hits give low values 0.964 | S. cerevisiae deletion strains, locus YLR371W, strain rom2, hits give low values 0.985 | S. cerevisiae deletion strains, locus YLR384C, strain iki3, hits give low values 0.986 | S. cerevisiae deletion strains, locus YLR418C, strain cdc73, hits give low values 0.999 | S. cerevisiae deletion strains, locus YML016C, strain PPZ1, hits give low values 0.991 | S. cerevisiae deletion strains, locus YML032C, strain rad52, hits give low values 0.98 | S. cerevisiae deletion strains, locus YML120C, strain ndi1, hits give low values 1.01 | S. cerevisiae deletion strains, locus YML124C, strain tub3, hits give low values 0.983 | S. cerevisiae deletion strains, locus YMR058W, strain fet3, hits give low values 0.982 | S. cerevisiae deletion strains, locus YMR078C, strain ctf18, hits give low values 0.98 | S. cerevisiae deletion strains, locus YMR125W, strain sto1, hits give low values 0.974 | S. cerevisiae deletion strains, locus YMR129W, hits give low values 0.987 | S. cerevisiae deletion strains, locus YMR205C, strain PFK2, hits give low values 0.995 | S. cerevisiae deletion strains, locus YMR223W, strain ubp8, hits give low values 0.982 | S. cerevisiae deletion strains, locus YMR231W, strain pep5, hits give low values 0.98 | S. cerevisiae deletion strains, locus YMR263W, strain SAP30, hits give low values 1.02 | S. cerevisiae deletion strains, locus YMR307W, strain GAS1, hits give low values 0.945 | S. cerevisiae deletion strains, locus YNL067W, strain RPL9B, hits give low values 1.03 | S. cerevisiae deletion strains, locus YNL071W, strain lat1, hits give low values 0.971 | S. cerevisiae deletion strains, locus YNL128W, strain TEP1, hits give low values 1.02 | S. cerevisiae deletion strains, locus YNL153C, strain GIM3, hits give low values 1.01 | S. cerevisiae deletion strains, locus YNL183C, strain NPR1, hits give low values 0.986 | S. cerevisiae deletion strains, locus YNL209W, strain ssb2, hits give low values 0.985 | S. cerevisiae deletion strains, locus YNL233W, strain BNI4, hits give low values 0.999 | S. cerevisiae deletion strains, locus YNL248C, strain rpa49, hits give low values 0.966 | S. cerevisiae deletion strains, locus YNL250W, strain rad50, hits give low values 0.984 | S. cerevisiae deletion strains, locus YNL271C, strain bni1, hits give low values 0.992 | S. cerevisiae deletion strains, locus YNL298W, strain CLA4, hits give low values 0.981 | S. cerevisiae deletion strains, locus YNL307C, strain MCK1, hits give low values 0.98 | S. cerevisiae deletion strains, locus YNL322C, strain KRE1 (second series), hits give low values 0.951 | S. cerevisiae deletion strains, locus YNL322C, strain KRE1, hits give low values 1.01 | S. cerevisiae deletion strains, locus YNR049C, strain mso1, hits give low values 0.979 | S. cerevisiae deletion strains, locus YNR052C, strain pop2, hits give low values 0.966 | S. cerevisiae deletion strains, locus YOL006C, strain TOP1, hits give low values 1.02 | S. cerevisiae deletion strains, locus YOL012C, strain htz1 1.83 | S. cerevisiae deletion strains, locus YOL147C, strain pex11, hits give low values 0.985 | S. cerevisiae deletion strains, locus YOR001W, strain rrp6, hits give low values 0.96 | S. cerevisiae deletion strains, locus YOR061W, strain CKA2, hits give low values 1 | S. cerevisiae deletion strains, locus YOR069W, strain VPS5, hits give low values 1.02 | S. cerevisiae deletion strains, locus YOR070C, strain gyp1, hits give low values 1 | S. cerevisiae deletion strains, locus YOR080W, strain dia2, hits give low values 0.986 | S. cerevisiae deletion strains, locus YOR083W, strain WHI5, hits give low values 1.02 | S. cerevisiae deletion strains, locus YOR106W, strain vam3, hits give low values 0.984 | S. cerevisiae deletion strains, locus YOR136W, strain idh2, hits give low values 0.982 | S. cerevisiae deletion strains, locus YOR144C, strain elg1, hits give low values 0.985 | S. cerevisiae deletion strains, locus YOR184W, strain ser1, hits give low values 0.988 | S. cerevisiae deletion strains, locus YOR231W, strain MKK1, hits give low values 1.04 | S. cerevisiae deletion strains, locus YOR265W, strain rbl2, hits give low values 0.978 | S. cerevisiae deletion strains, locus YOR270C, strain vph1, hits give low values 0.926 | S. cerevisiae deletion strains, locus YOR290C, strain snf2, hits give low values 1.01 | S. cerevisiae deletion strains, locus YOR316C, strain cot1, hits give low values 0.984 | S. cerevisiae deletion strains, locus YPL051W, strain arl3, hits give low values 0.987 | S. cerevisiae deletion strains, locus YPL055C, strain LGE1, hits give low values 1.06 | S. cerevisiae deletion strains, locus YPL078C, strain atp4, hits give low values 0.973 | S. cerevisiae deletion strains, locus YPL106C, strain sse1, hits give low values 0.994 | S. cerevisiae deletion strains, locus YPL240C, strain hsp82, hits give low values 0.973 | S. cerevisiae deletion strains, locus YPL241C, strain CIN2, hits give low values 1.02 | S. cerevisiae deletion strains, locus YPL256C, strain CLN2, hits give low values 1.05 | S. cerevisiae deletion strains, locus YPR119W, strain clb2, hits give low values 0.979 | S. cerevisiae deletion strains, locus YPR141C, strain kar3, hits give low values 0.992 | S. cerevisiae deletion strains, locus YPR163C, strain tif3, hits give low values 0.989 | S. cerevisiae deletion strains, locus YPR167C, strain met16, hits give low values 0.991 | S. cerevisiae deletion strains, strain wtn01, hits give low values 0.991 | S. cerevisiae strains, strain wild type, hits give low values 0.994
